Source: PubChem BioAssay AID588719 (Southern Research Specialized Biocontainment Screening …, 2011)
Screen size: about 1,500 compounds; about 920 (61%) were called active. How the calls were made is not given here. So high a share suggests a set chosen from earlier hits. Some of the results follow. Measured potencies and affinities stand elsewhere.

Assay: Vero 76 cell cytotoxicity, dose response, cytotoxicity control for VEEV inhibitor project (AID 588719)
Conditions: Vero 76 cells viability, cytotoxicity counter-screen; series mostly up to 25 µM

Structure (SMILES)	outcome
OCC1(CCOc2ccccc2)CCN(Cc2nc3ccc(F)cc3[nH]2)CC1	inactive
COc1ccc(S(=O)(=O)N2CCC(C(=O)N[C@@H](C)C(=O)NCc3ccc(F)cc3)CC2)cc1	inactive
CCCN1C(=O)c2ccccc2NC1c1ccc(OC)cc1O (centres undefined)	inactive
COc1ccc(C(=O)/C=C/C(=O)N(CC(=O)NC2CCCCC2)Cc2ccccc2OC)c(O)c1	inactive
CCN1CCN(Cc2nc3ccc([N+](=O)[O-])cc3c(=O)n2-c2ccccc2F)CC1	inactive
Cc1onc(C(=O)Nc2cccc(C(F)(F)F)c2)c1[N+](=O)[O-]	inactive
CC1(NS(=O)(=O)c2ccc(Cl)s2)CCS(=O)(=O)C1 (centres undefined)	inactive
C/C(=N/OCO/N=C(\C)c1ccccc1)c1ccccc1	inactive
O=S(=O)(Nc1nc2ccccc2nc1NCc1ccco1)c1ccc(F)cc1	inactive
O=S(=O)(c1ccc(Cl)cc1)N1CCN(C(=S)Nc2ccccc2F)CC1	inactive
CCC1CCCCN1S(=O)(=O)c1ccc(NC(=O)c2nc(S(C)(=O)=O)ncc2Cl)cc1 (centres undefined)	inactive
CC(C)(C)OC(=O)[C@H](Cc1ccccc1)NC(=O)c1nc[nH]c1C(=O)N1CCN(C(=O)OC(C)(C)C)CC1	inactive
C[C@@H](NC(=O)c1nc[nH]c1C(=O)N1CCN(C(=O)OC(C)(C)C)CC1)c1ccccc1	inactive
CCn1c2ccccc2c2cc(NC(=O)c3ccc(=O)oc3)ccc21	inactive
CN(C)CCOCCOc1ccc(Cl)cc1C(C)(C)C	inactive
O=c1cc(-c2ccccc2)nc(/C=C/c2ccccc2)[nH]1	inactive
Cc1nonc1OC(C)CNCCNc1ccc([N+](=O)[O-])cc1 (centres undefined)	inactive
COc1ccc(-n2c(CN3CCC(C(N)=O)CC3)nc3ccc([N+](=O)[O-])cc3c2=O)c(OC)c1	inactive
CCn1cc(C(=O)O)c(=O)c2cc(F)c(N3CCN(C(=S)NC(=O)c4ccc(F)cc4)CC3)cc21	inactive
S=c1[nH]nc(-c2ccccn2)n1/N=C/c1ccc(-c2ccccc2Br)o1	inactive
O=C(O)c1cccnc1Nc1ccc(Cl)cc1	inactive
O=C(Nc1ccc(Cl)cc1C(=O)c1ccccn1)c1ccccc1	inactive

Structure (SMILES)	outcome
Cc1cc(C(=O)Cn2nnc3ccccc3c2=O)c(C)n1-c1ccccc1F	inactive
Cc1ccc(C)c(-n2cc(CNC(C)Cn3cncn3)c(-c3ccccc3)n2)c1 (centres undefined)	inactive
O=C(N/N=C(\CC(=O)c1cccs1)C(F)(F)F)c1ccncc1	inactive
CCOC(=O)c1oc2ccc(S(=O)(=O)n3nc(-c4ccc(C)cc4)cc3N)cc2c1C	inactive
CC(=O)Nc1ccc(S(=O)(=O)Nc2nc(C)nc3sc4c(c23)CCC4)cc1	inactive
COc1ccccc1/C=C/C(=O)c1ccc(NC(C)=O)cc1	inactive
CCOC(=O)c1c(CSC(=N)N)n(-c2ccccc2)c2cc(Br)c(OC(C)=O)cc12	inactive
CC(C)=CCN1CCN(Cc2cccc3nccnc23)CC1CCO (centres undefined)	inactive
Cc1ccc(/C([O-])=C(/C(=S)Nc2ccc(SC(F)F)cc2)[n+]2ccccc2)cc1[N+](=O)[O-]	inactive
Cc1ccc(/C=N/NC(=O)C[n+]2ccccc2)s1	inactive
Cc1ccc(NC(=O)NCc2ccc3[nH]c(C)cc3c2)cc1	inactive
COc1cc(/C=C/C(=O)c2c(O)ccc3c(C)cc(=O)oc23)ccc1O	inactive
Cc1ccc(/C=C/c2onc(C)c2S(=O)(=O)N2CCC(C(=O)N3CCN(C)CC3)CC2)cc1	inactive
O=C(NC(Cc1c[nH]c2ccccc12)C(=O)Nc1ccc(F)cc1)c1cccs1 (centres undefined)	inactive
S=c1[nH]nc(-c2ccccc2)n1/N=C/c1ccc(-c2ccccc2Cl)o1	inactive
Cc1ccc(NC(=O)c2ncn(CCCNCC3CCCCC3)n2)cc1C	inactive
CCOc1ccccc1NC(=O)c1cc(S(=O)(=O)NCc2ccco2)ccc1F	inactive
CN1CCc2cccc3c2[C@H]1Cc1ccc(O)c(O)c1-3	inactive
COc1ccc2cc(-c3cc(C(=O)O)c4ccccc4n3)ccc2c1	inactive
CCOc1ccc(NC(=O)Cn2sc3nc(C)cc(C)c3c2=O)cc1	inactive
CCOc1ccc(NC(=O)c2c(NC(=O)CN3CCN(C)CC3)sc3c2CCC3)cc1	inactive
CC(C)CC1c2[nH]c3ccccc3c2CCN1CCCn1cccn1 (centres undefined)	inactive

Structure (SMILES)	outcome
Nc1ncnn1Cc1ccccc1	inactive
CCOC(=O)C1=NN(C(=O)c2ccc(OC)cc2)C(O)(c2ccc(Cl)cc2)C1 (centres undefined)	inactive
CCC(=NN=C(CC)c1ccccc1O)c1ccccc1O	inactive
C#CCOc1ccc(C2C3=C(CC(C)(C)CC3=O)N(CC(=O)O)C3=C2C(=O)CC(C)(C)C3)cc1OC	inactive
O=c1c2cccnc2[nH]c(=S)n1CCCN1CCN(c2ccccc2F)CC1	inactive
O=C(NCc1ccccc1)C(=O)Nc1nc(-c2ccccc2)cs1	inactive
Cc1cccc(-n2c(O)c(C=Nc3ccccc3-c3n[nH]c(=S)[nH]c3=O)c3ccccc3c2=O)n1	inactive
O=C(CNC(=O)C1COc2ccccc2O1)N/N=C\c1ccc(Cl)cc1 (centres undefined)	inactive
Nc1ccc(C(=O)OCCCc2nc3cc4ccccc4cc3[nH]2)cc1	inactive
CN(C)CCNc1nc2sc3c(c2c(=O)n1-c1ccccc1)CCCCC3	inactive
Cc1ccc(-c2cc(-c3ccco3)c3c(N)c(C(=O)NN)oc3n2)cc1	inactive
Cc1cccc(-c2ccc(NC(=O)C3CCN(CC4CC4)CC3)cc2)c1	inactive
CCn1ncc(CN2CCC(C(=O)Nc3cccc(-c4cccc(F)c4)c3)CC2)c1C	inactive
Cc1cccn2c(=O)c3cc(C#N)c(=NC(=O)c4cccs4)n(CC(C)C)c3nc12	inactive
COCCNC(=S)NCc1ccc2[nH]c3c(c2c1)CCCC3	inactive
Cc1cc2nc3c(=O)[nH]c(=S)[nH]c3nc2cc1NC(=O)C(F)(F)F	inactive
Cc1cccnc1CN1CCN(Cc2nc(C(c3ccccc3)c3ccccc3)no2)CC1	inactive
CN1CCc2nc(SCc3cccc(Br)c3)c(C#N)cc2C1	inactive
COc1ccc2sc(N(CCCN(C)C)C(=O)c3ccc(S(=O)(=O)N(C)Cc4ccccc4)cc3)nc2c1	inactive
COc1ccc2sc(N(CCCN(C)C)C(=O)c3ccc(S(=O)(=O)N(C)C4CCCCC4)cc3)nc2c1	inactive
